Bioassay records (PubChem)
A selection: hits, their analogues and other compounds. The true share with any hit is near 3.1%.
EWS-Fli inh = blocks EWS/Fli oncoprotein-driven transcription; actives 0.67% (n = 350,000); inhibition, % at 12.6 µM; A673 NR0B1-luciferase reporter, viability-normalised;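 active = mean inhibition of at least 50% after viability correction, with every replicate also passing that limit; inconclusive = mean reaches 50% but only one of two replicates passes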;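 note: firefly luciferase signal divided by Alamar Blue viability fluorescence both relative to DMSO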
INS-1E GSIS act = GLuc luminescence reporter in INS-1E cells, primary screen for activators of glucose-dependent secretion of insulin. INS-1E GLuc reporter insulin secretion, 2-3 h. activation, % at 16.6 µM. actives 0.61% (n = 370,000). AID 743287;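 active = lowest replicate activation of at least 40%, so every replicate reaches that level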;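 note: 0% = median of neutral control wells and 100% = median of IBMX positive control wells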
Statin myotox sup = suppression of simvastatin myotoxicity. C2C12 myotubes + simvastatin, ATP luminescence, 48 h; scaled: DMSO 0, geranylgeraniol control 100. rescue of ATP level, % at 7.49 µM. actives 0.78% (n = 330,000). AID 602340;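 active = mean ATP rescue above about 67%, or every replicate alone reaching that limit, limit read from the data, passing the limit was not always enough; inconclusive = no clear call, values can overlap the other calls; inactive = mean under the limit and some replicate under it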;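 note: myotubes were challenged with 10 µM simvastatin during compound exposure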
PAX8 reporter = lowers PAX8-driven luciferase in RMG-I cells; actives 1.2% (n = 360,000); inhibition, % at 12.6 µM; AID 652154; RMG-I TPO-luciferase reporter, SteadyGlo, 24 h;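 active = mean replicate inhibition at least 60% with every replicate also reaching 60%; inconclusive = only one of the two criteria is met; inactive = mean below 60% and not all replicates reaching 60%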;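 note: luciferase light reporting Pax8 driven TPO promoter activity; plate controls were median of neutral control wells for no effect and mitoxantrone controls for full effect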
miR-122 sensor = miR-122 inhibition in Huh7 cells. actives 0.3% (n = 340,000). Huh7 miR-122 Renilla luciferase sensor, 48 h; neutral wells = 0, positive control = 100. AID 602342. activation (reporter increase), % at 12.5 µM;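 active = mean replicate activation score at least 90 and every replicate individually at or above 90; inconclusive = only one of the two criteria met; inactive = neither criterion met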;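 note: higher luciferase means less miR-122 activity so hits act as miR-122 inhibitors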
Env fusion inh = inhibitors of HIV Env-mediated cell fusion; HeLa-JRFL Env/CEM21 cell fusion, luciferase; actives 1.1% (n = 360,000); inhibition, % at 12.3 µM;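 active = mean replicate inhibition score of at least 50 and every replicate individually at or above 50; inconclusive = only one of the two criteria met; inactive = mean below 50 and not all replicates reaching 50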;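 note: 0% = plate neutral controls and 100% = maraviroc near 300 nM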
The depositor's hits bear a star; i = inactive; ? = inconclusive; · = no result shown; [ ] = another dose, or the depositor's remark.

SMILES	EWS-Fli inh	INS-1E GSIS act	Statin myotox sup	PAX8 reporter	miR-122 sensor	Env fusion inh
CCOc1ncccc1C(=O)Nc1ccc(S(=O)(=O)Nc2nccs2)cc1	-6	86*	10	-8	37	5
C[C@@H]1CN([C@H](C)CO)C(=O)c2cc(NC(=O)Nc3cccc4ccccc34)ccc2O[C@@H](C)CCCCO[C@@H]1CN(C)Cc1ccc2c(c1)OCO2	4	-3	?	29	-34[16.7 µM]	25[16.7 µM]
O=C(NNc1ccc(Cl)cc1)c1c(F)cccc1Cl	-2	6	11	-3	-2	3
CC1(C)Cc2c(C#N)c(N)n(-c3ccccc3)c(=O)c2CO1	·	·	82*	6	-14	-26
COc1cccc(NC(=O)CCN2CCN(c3ccccc3F)CC2)c1	·	3	78*	-2	-6	11
CC(Oc1ccccc1)C(=O)N1CCCc2ccccc21 (configuration not stated)	·	·	15	21	2	-43
O=C(C[C@@H]1CC[C@H]2[C@@H](COC[C@H](O)CN2Cc2cccc(C(F)(F)F)c2)O1)NCc1ccc(Cl)cc1	0	-23	43	47	-2[16.7 µM]	68*[16.7 µM]
CCCCS(=O)(=O)N1CCN(C(=O)C(=O)c2cccc(C(F)(F)F)c2)CC1	-1	-26	·	4	·	91*
COC(=O)c1cccc(NS(=O)(=O)c2ccc(OC)c(OC)c2)c1C	·	·	1	·	·	20
CN1C(=O)c2cc(NC(=O)NC3CCCC3)ccc2OC[C@@H]2O[C@H](CC(=O)O)CC[C@H]21	-8	-2	-42	6	32[16.7 µM]	·
Cc1ccc2nc(-c3ccc(NC(=O)COC(=O)c4ccc([N+](=O)[O-])o4)cc3)sc2c1	55*	-8	·	34	·	·
COc1ccc(S(=O)(=O)Nc2cc(Cl)ccc2OC)cc1	·	14	-49	·	138*	?
O=C1c2cccc3c([N+](=O)[O-])ccc(c23)C(=O)N1c1ccc(Cl)cn1	·	-8	129*	·	8	-419
Clc1ccc(C(c2nnnn2C2CCCC2)N2CCN(c3nc4ccccc4s3)CC2)cc1 (configuration not stated)	·	-8	·	5	14	-39
O=C(Cn1cnc2c(cnn2-c2ccccc2)c1=O)c1ccc(Cl)cc1	-13	18	143*	-5	-2	-15
CCCCCC(O)(c1ccc(OC)cc1)C(CN1CCOCC1)c1ccccc1 (configuration not stated)	8	-12	16	-4	·	44
COc1cc(/C=N/NC(=O)c2ccc(-c3ccccc3)cc2)cc(OC)c1OC	·	-8	·	80*	·	-95
COc1ccc(C(OC(=O)c2cccs2)C(=O)NCC2CCCO2)cc1 (configuration not stated)	·	·	5	·	·	1
C[C@@H]1CN([C@H](C)CO)C(=O)Cc2cc(NS(=O)(=O)c3ccc(F)cc3)ccc2O[C@H]1CN(C)S(=O)(=O)c1cccs1	-4	2	-15	-1	-4[16.7 µM]	-6[16.7 µM]
C[C@H](CO)N1C[C@H](C)[C@H](CN(C)C(=O)NC2CCCCC2)Oc2ccc(NS(=O)(=O)c3cn(C)cn3)cc2C1=O	5	8	-21	·	2[16.7 µM]	·
CCCCN(CCCNC(=S)NCCCc1cnc[nH]1)c1ccc(Br)cn1	-8	72*	2	0	1	-13
CC(C)NC(=O)Nc1ccc2c(c1)C(=O)N([C@@H](C)CO)C[C@@H](C)[C@@H](CN(C)Cc1ccc(Cl)c(Cl)c1)OCCCC[C@@H](C)O2	3	-25	·	22	-2[16.7 µM]	25[16.7 µM]
CCOC(=O)C1=C[C@@H](C(C)(C)C)N(S(=O)(=O)c2ccc([N+](=O)[O-])cc2)[C@H]1c1cccc(Cl)c1	-18	-1	·	-21	·	71*
C/C=C/c1cnc2c(c1)C(=O)N([C@@H](C)CO)C[C@H](C)[C@@H](CN(C)C(=O)NCCC)O2	-14	6	-3	·	2[16.7 µM]	-23[16.7 µM]
CCN(CC)S(=O)(=O)c1ccc2c(c1)N(CC(=O)NCCN1CCOCC1)C(=O)CO2	2	14	116*	11	-1	-16
SMILES	EWS-Fli inh	INS-1E GSIS act	Statin myotox sup	PAX8 reporter	miR-122 sensor	Env fusion inh
CCOc1ccc(C(=O)NCC(=O)OCCN2C(=O)c3ccccc3C2=O)cc1OCC	2	57*	3	0	·	·
C=CC[C@H](CC(=O)N(CCO)Cc1ccccc1)C(=O)NC[C@H](OC(=O)[C@@H](CC=C)Cc1ccc(F)cc1)c1ccccc1	-4	-7	-16	55	-15	68*
O=C(O)CSc1ncnc2sc3c(c12)CCC3	·	·	23	·	0	36
O=C(NN1C(=O)c2ccccc2C1=O)C1CC2CCC1C2 (configuration not stated)	-2	12	5	23	-4	14
O=C(O)c1ccc(CS(=O)(=O)Cc2ccccc2F)o1	-3	7	·	28	·	·
CCCOc1ccc(-c2cc3onc(-c4ccccc4)c3c(=O)n2C)cc1	62*	-6	-7	-19	-7	-2
C[C@H]1CN([C@@H](C)CO)C(=O)c2cc(NC(=O)Nc3cccc4ccccc34)ccc2O[C@@H]1CN(C)S(=O)(=O)c1ccc(F)cc1	0	-2	23	10	-2[16.7 µM]	10[16.7 µM]
Cc1ccc(NS(=O)(=O)c2cc(-c3cc(C)no3)ccc2C(C)C)nc1	-6	37	7	-24	99*	0
C[C@@H]1CCCCO[C@@H](CN(C)Cc2ccc(Cl)c(Cl)c2)[C@H](C)CN([C@H](C)CO)C(=O)c2cc(NC(=O)Nc3ccc4c(c3)OCO4)ccc2O1	6	0	·	·	-1[16.7 µM]	29[16.7 µM]
C=C[C@@H]1c2c(F)cccc2N(S(=O)(=O)c2ccc(C)cc2)[C@H](c2ccc(C(=O)OC)cc2)C1(C#N)C#N	6	8	126*	29	-3	?
O=S1(=O)c2ccccc2OC(COCc2ccccc2)CN1C1CC1 (configuration not stated)	8	109*	-14	-2	11	-12
O=C(Cc1ccc(NC(=O)C2CCCN(C(=O)C3CCCC3)C2)cc1)Nc1cccc(C(=O)N2CCCCC2)c1 (configuration not stated)	-8	0	-3	7	-3	23
COCC(=O)Nc1ccc2c(c1)OC[C@@H](C)N(C(=O)Cc1ccccn1)C[C@@H](C)[C@@H](OC)CN(C)C2=O	-2	-1	4	·	4[16.7 µM]	·
COC1=CC(=O)c2c(ccc3ncnc(N)c23)C1=O	40	·	·	104*	-3	76*
Cc1ccc(C(=O)Nc2ccccn2)cc1S(=O)(=O)N1CCOCC1	-14	6	-2	-13	·	-3
COc1ccc(S(=O)(=O)Nc2ccc3c(c2)C(=O)N([C@@H](C)CO)C[C@H](C)[C@H](CN(C)S(C)(=O)=O)O3)cc1	-3	12	·	·	-3[16.7 µM]	-1[16.7 µM]
C[C@H](CO)N1C[C@H](C)[C@@H](CN(C)Cc2ccccc2)Oc2cc(C3=CCCC3)ccc2S1(=O)=O	13	3	-15	·	19[16.7 µM]	55*[16.7 µM]
CS(=O)(=O)N(CC(=O)N1CCC(C(N)=O)CC1)c1ccc(Oc2ccccc2)cc1	·	·	3	·	3	·
